Laboratory results reported in PubChem BioAssay AID624093 (National Center for Advancing Translational Sciences (NCATS), 2012).
Records with an inconclusive call do not appear. Values without a mark were called inactive. Active and inactive are the calls of the source. Calls come from the whole dose curve; as a rule, active = well fitted inhibition curve with a large enough effect; inconclusive = small, poorly fitted or top-dose-only effect; inactive = flat fitted curve, though single readings scatter.

Target: Dual specificity tyrosine-phosphorylation-regulated kinase 1A (Homo sapiens) (UniProt Q13627)
Test: Confirmation Assay for Inhibitors of Dyrk1a (Kinase-Glo Assay): KU probe
Details: Kinase-Glo ATP luminescence; series mostly up to 76.9 µM; activity, negative = inhibition: at the top concentration
Text: NIH Molecular Libraries Probe Production Centers Network [MLPCN] NIH Chemical Genomics Center [NCGC] MLSCN Grant: 1R03MH084827-01 PI Name: Tom Misteli NCGC Assay Overview: The CMGC group of protein kinases which includes CDK-like kinases (Clk) and Dyks are essential kinases found in all eukaryotes. Clks have been implicated to play a role in the regulation of alternative splicing; while Dyrks, in particular over expression of Dyrk1A, has been linked to diseases as Down syndrome (DS; OMIM 190685) and Alzheimer disease (AD; OMIM 104300). Among the members of the CMGC group, the Clks and the Dyrks are very closely related therefore to determine validity and selectivity of an active compound observed in the CLK4 qHTS screen (AID:1770), a bioluminescent counter-screen against Dyrk1A was developed. In addition, potent and selective compounds against Dyrk1A were identified to further assess the role of this enzyme in DS and AD. Dyrk1A (Invitrogen, cat # PV3785) was assayed using ATP and DYRKtide (AnaSpec, cat# 62698) as substrates. Promega Kinase-Glo (cat# V6712) technology was used to detect the residual ATP following kinetic reaction. The Kinase-Glo Plus contains Ultra-Glo [5] luciferase and D-luciferin which generates a bioluminescence signal from the remaining ATP. No enzyme and harmine (Sigma, cat # 286044-1G), a compound shown to inhibit Dyrks were used as a positive control; while DMSO treatment was used as a negative control.
NCGC Assay Protocol Summary: Two uL/well of substrate solution (8uM Dyrktide, 2uM ATP, 25mM Tris-HCl pH 7.5, 10mM MgCl2 , 0.5mM EGTA, 5mM cystein, 0.01% Triton X-100 final concentration) was dispensed into 1536-well assay plates (Greiner, solid white, medium-binding plates) with Aurora Discovery BioRAPTR Flying Reagent Dispenser (FRD, Beckton-Dickenson). Compound solution (23 nL) was transferred to the assay plate using Kalypsys pin tool equipped with a 1536-pin tool. One uL/well enzyme solution (5nM Dyrk1A, 25mM Tris-HCl pH7.5, 10mM MgCl2, 0.5mM EGTA, 5mM cystein, 0.01% Triton X-100 final concentration) was then added using FRD yielding a total kinase reaction volume of 3uL/well. After 2 hours of room temperature incubation, 3uL Kinase-Glo detection reagent was added for a final assay volume of 6uL/well. The plates were spun for 30 seconds (1000 rpm) and incubated at ambient temperature for 2 minutes followed by a luminescence read using Perkin Elmer ViewLux plate reader at 3 seconds exposure time and 2x binning.

SMILES	Potency	activity, negative = inhibition
Cc1csc(CNc2ncnc3ccc(-c4ccc(CO)o4)cc23)n1	10400 nM (active)	
Brc1ccc(CNc2nccc(-c3ccc4c(c3)OCO4)n2)cc1Br	823 nM (active)	
Clc1ccc(CNc2nccc(-c3ccc4c(c3)OCO4)n2)cc1Cl	164 nM (active)	
CN(CC1CCCCC1)c1ncnc2ccc(-c3ccc4c(c3)OCO4)cc12	1160 nM (active)	
Cc1ccc(CNc2ccnc(-c3ccc(N(C)C)cc3)n2)cc1		1.98%
CCCNc1ncnc2ccc(-c3ccc4c(c3)OCO4)cc12	116 nM (active)	
Cc1csc(CN(C)c2ncnc3ccc(-c4ccc5c(c4)OCO5)cc23)n1	23.2 nM (active)	
Brc1cc(Br)cc(CNc2ccnc(-c3ccc4c(c3)OCO4)n2)c1		-18.5%
CN(C)c1ccc(-c2nccc(NCc3ccc(Cl)c(Cl)c3)n2)cc1		-3.23%
c1nc(NCC2CCCOC2)c2cc(-c3ccc4c(c3)OCO4)ccc2n1 (stereo not given)	116 nM (active)	
Clc1cc(CNc2ccnc(-c3ccc4c(c3)OCO4)n2)ccn1	23200 nM (active)	
Cc1ccc(CNc2ccnc(-c3ccc4c(c3)OCO4)n2)cc1		-13.7%
c1nc(NCC2CCOC2)c2cc(-c3ccc4c(c3)OCO4)ccc2n1 (stereo not given)	92.3 nM (active)	
c1cncc(CNc2ncncc2-c2ccc3c(c2)OCO3)c1	26000 nM (active)	
COc1ccc(-c2nccc(NCc3ccc(Cl)c(Cl)c3)n2)cc1		-9.84%
c1cncc(CNc2ccnc(-c3ccc4[nH]ncc4c3)n2)c1	654 nM (active)	
N#Cc1cccc(-c2ncccn2)c1		-13.2%
c1coc(CNc2ncnc3ccc(-c4ccc5c(c4)OCO5)cc23)c1	104 nM (active)	
COc1ccc(-c2ccnc(NCc3ccc(Cl)cc3)n2)cc1	1840 nM (active)	
c1cncc(CNc2nccc(-c3ccc4cn[nH]c4c3)n2)c1	207 nM (active)	

SMILES	Potency	activity, negative = inhibition
Clc1cc(Cl)cc(CNc2ccnc(-c3ccc4c(c3)OCO4)n2)c1		-17.3%
Cc1c(-c2ccnc(NCc3ccc(Cl)cc3)n2)sc(=O)n1C	164 nM (active)	
CC(C)(C)CNc1ncnc2ccc(-c3ccc4c(c3)OCO4)cc12	11.6 nM (active)	
COc1ccc(-c2nccc(NCc3ccc(C)cc3)n2)cc1		-10.8%
c1ccc(CNc2ccnc(-c3ccc4c(c3)OCO4)n2)cc1	26000 nM (active)	
Clc1ccc(CNc2nccc(-c3ccc4cn[nH]c4c3)n2)cc1Cl	412 nM (active)	
c1cnc(-c2ccc3c(c2)OCO3)nc1		-7.86%
COc1ccc(-c2ncccn2)cc1		-16.1%
Cc1c(-c2ccnc(NCc3cccnc3)n2)sc(=O)n1C	146 nM (active)	
O=C(O)c1ccc(-c2ccc3ncnc(NCC4CCCO4)c3c2)o1 (stereo not given)	20700 nM (active)	
c1nc(NCC2CC2)c2cc(-c3ccc4c(c3)OCO4)ccc2n1	41.2 nM (active)	
COc1ccc(-c2nccc(NCc3ccc(Cl)cc3)n2)cc1		-9.84%
Cc1noc(C)c1-c1ncccn1		-1.99%
CN(CC1CCCCO1)c1ncnc2ccc(-c3ccc4c(c3)OCO4)cc12 (stereo not given)	207 nM (active)	
CC(C)(C)CNc1ncnc2ccc(-c3ccc(C(=O)O)o3)cc12	2320 nM (active)	
COc1cccc(-c2ccnc(NCc3ccc(Cl)c(Cl)c3)n2)c1	5820 nM (active)	
O=[N+]([O-])c1cc(Nc2nccc(-c3ccc4c(c3)OCO4)n2)cc(C(F)(F)F)c1	146 nM (active)	
c1nc(NCC2CCCCC2)c2cc(-c3ccc4c(c3)OCO4)ccc2n1	116 nM (active)	
Cc1c(-c2ccnc(Nc3cc(Br)cc(C(F)(F)F)c3)n2)sc(=O)n1C	130 nM (active)	
c1nc(NCC2CCCC2)c2cc(-c3ccc4c(c3)OCO4)ccc2n1	65.4 nM (active)	
